According to PubChem BioAssay (NCI):
This is part of a sample that, as a whole, favours compounds with a hit. Of some 83,000 tested, about 20% had one in any assay.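 Single-dose data. Exposure time 48 hours. Values below 10 considered active.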 The source made the active and inactive calls.

Each compound was assayed on UO-31 renal (assay: NCI-60 one-dose screen, 48 h (100 = growth as untreated, 0 = no growth, -100 = all killed)). Details: 10 µM unless noted.

| Compound | growth |
| --- | --- |
| CCCCN1C=CCN(CCCC)C1 | 74.6% (inactive) |
| Cc1nn(-c2ccccc2)c(Cl)c1/C=N\N=c1/sc2ccccc2n1C | 93% (inactive) |
| COc1cc(CC(=O)n2ncc3ccc(N)cc32)cc(OC)c1OC | 70.2% (inactive) |
| Cn1cc(-c2nc(-c3c[nH]c4c(Cl)nccc34)cs2)c2cc(Br)ccc21 | 84.5% (inactive) |
| CCNc1nc2ccc(Nc3ccnc4cc(Cl)ccc34)cc2[nH]1 | 84.9% (inactive) |
| Cc1ncc(C(=O)Nc2ccc(CN3CCN(C)CC3)c(C(F)(F)F)c2)cc1C#Cc1cnc(N)cc1C#N | -96.8% (active) |
| COc1cc(/C=C\c2cc(/C=C\c3ccc(O)c(OC)c3)n(C(=O)COc3ccccc3)n2)ccc1O | 0.475% (active) |
| C[C@H](c1nc2ccc(N)cc2[nH]1)[C@H]1CC[C@H]2[C@@H]3CCC4=CC(=O)CC[C@]4(C)[C@H]3CC[C@]12C | 65.4% (inactive) |
| CC(c1ccccc1)C(C(=O)c1ccccc1)c1ccccc1 (centres undefined) | 119% (inactive) |
| N#CC1=C(N)Oc2c(ccc3ccccc23)C1c1ccccc1Cl (centres undefined) | 43.2% (inactive) |
| N#CC(C(=O)/C(=N/NC(=O)c1ccccc1O)C(C#N)c1ccccc1)c1ccccc1 (centres undefined) | 29.4% (inactive) |
| C[C@@H](Nc1ncnc2ccc(-c3cnc(N)nc3)cc12)c1ccc(F)cc1 | 35.1% (inactive) |
| Cc1cccc(C)c1N=c1oc2ccc(Cl)cc2nc1-c1ccccc1O | 76.8% (inactive) |
| COc1cc(C2C3=C(COC3=O)N(CCO)c3cc4c(cc32)CCC4)cc(OC)c1OC (centres undefined) | 31.9% (inactive) |
| COc1cc2cc(Oc3cccc(NC(=O)Nc4cc(C(F)(F)F)cc(C(F)(F)F)c4)c3)c(C)nc2cc1OC | 11.6% (inactive) |
| Cc1cc(Cl)nc(N(CCNc2ccnc3cc(Cl)ccc23)Cc2ccccn2)n1 | 43.2% (inactive) |
| COc1ccc(C(=O)c2cc(OC)c(OC)c(OC)c2)cc1O | 32.7% (inactive) |
| N#C/C(=C\c1ccc([N+](=O)[O-])s1)c1nc2cc(Br)ccc2s1 | -52.1% (active) |
| Brc1ccc2[nH]cc(-c3cncn3CCc3ccccc3)c2c1 | 52.7% (inactive) |

| Compound | growth |
| --- | --- |
| Cc1c(C)c([N+](=O)[O-])c(C)c([N+](=O)[O-])c1C | 105% (inactive) |
| COc1ccc(C(=O)CC#N)cc1 | 105% (inactive) |
| O=C(/C=C/c1c(-c2ccc(Cl)cc2)nn(-c2ccccc2)c1C(F)(F)F)c1ccc(Cl)cc1 | 74.1% (inactive) |
| Cc1ccc(NS(=O)(=O)c2ccc(-c3cnc(C4CC4)o3)cc2)cc1C(F)(F)F | 58% (inactive) |
| CC(C)c1ccc(Nc2ccc3c(OCCCN4CCN(C)CC4)cccc3n2)cc1 | 71.5% (inactive) |
| CCN(c1ccccc1)S(=O)(=O)c1cc([N+](=O)[O-])ccc1Cl | 53.9% (inactive) |
| C=C1C(=O)O[C@H]2[C@H]1CC/C(CNS(=O)(=O)c1cccc3ccccc13)=C\CC[C@@]1(C)O[C@@H]21 | 21.9% (inactive) |
| COc1cc(C(=O)Nc2cc3c(cc2Oc2cc(C)cc(C)c2)C(=O)N(C)[C@@H](CC(=O)N(C)O)C(=O)N3)c(Br)c(OC)c1OC | -32.4% (active) |
| Cc1c2cc[nH]c(=O)c2c(C)c2c1[nH]c1cc(OCCN3CCN(C)CC3)ccc12 | 2.27% (active) |
| Cn1cc(-c2csc(-c3c[nH]c4ccccc34)n2)c2ccnc(Cl)c21 | 49.3% (inactive) |
| COc1ccc2nc(-c3ccc(-c4noc(-c5cc(OC)c(OC)c(OC)c5)n4)cc3)[nH]c2c1 | 108% (inactive) |
| Cn1cc(-c2nc(-c3c[nH]c4c(Cl)nccc34)cs2)c2cc(F)ccc21 | 103% (inactive) |
| O=C1NN(C(=O)c2ccccc2)C(c2ccc(Cl)c(Cl)c2)=C/C1=C\c1ccc([N+](=O)[O-])cc1 | 61.9% (inactive) |
| COc1ccc(OC)c(CCn2cncc2-c2c[nH]c3ccccc23)c1 | 46.6% (inactive) |
| N#Cc1c(-c2cccc([N+](=O)[O-])c2)nc(SCC(=O)c2ccc(Cl)cc2)[nH]c1=O | 80.6% (inactive) |
| COC(=O)c1ccc2c(c1)[n+](=O)c(C(C)=O)c(C(F)(F)F)n2[O-] | -82% (active) |
| C#Cc1cccc(NC(=O)Nc2cccc(NC(=O)CCl)c2)c1 | -64.7% [8.25 µM] (active) |
| Cc1nc2sccn2c1-c1cn2ccsc2n1 | 89.7% (inactive) |

What follows are compounds tested on TK-10 renal in the same assay as above. Details: 10 µM unless noted.

| Compound | growth |
| --- | --- |
| CCCCN1C=CCN(CCCC)C1 | 56.8% (inactive) |
| Cc1nn(-c2ccccc2)c(Cl)c1/C=N\N=c1/sc2ccccc2n1C | 99.1% (inactive) |
| COc1cc(CC(=O)n2ncc3ccc(N)cc32)cc(OC)c1OC | 108% (inactive) |
| Cn1cc(-c2nc(-c3c[nH]c4c(Cl)nccc34)cs2)c2cc(Br)ccc21 | 86.3% (inactive) |
| CCNc1nc2ccc(Nc3ccnc4cc(Cl)ccc34)cc2[nH]1 | 99.4% (inactive) |
| Cc1ncc(C(=O)Nc2ccc(CN3CCN(C)CC3)c(C(F)(F)F)c2)cc1C#Cc1cnc(N)cc1C#N | -54.7% (active) |
| COc1cc(/C=C\c2cc(/C=C\c3ccc(O)c(OC)c3)n(C(=O)COc3ccccc3)n2)ccc1O | 12.7% (inactive) |
| C[C@H](c1nc2ccc(N)cc2[nH]1)[C@H]1CC[C@H]2[C@@H]3CCC4=CC(=O)CC[C@]4(C)[C@H]3CC[C@]12C | 109% (inactive) |
| CC(c1ccccc1)C(C(=O)c1ccccc1)c1ccccc1 (centres undefined) | 66.2% (inactive) |
| N#CC1=C(N)Oc2c(ccc3ccccc23)C1c1ccccc1Cl (centres undefined) | 6.11% (active) |
| N#CC(C(=O)/C(=N/NC(=O)c1ccccc1O)C(C#N)c1ccccc1)c1ccccc1 (centres undefined) | 69.7% (inactive) |
| C[C@@H](Nc1ncnc2ccc(-c3cnc(N)nc3)cc12)c1ccc(F)cc1 | 21.4% (inactive) |
| Cc1cccc(C)c1N=c1oc2ccc(Cl)cc2nc1-c1ccccc1O | 101% (inactive) |
| COc1cc(C2C3=C(COC3=O)N(CCO)c3cc4c(cc32)CCC4)cc(OC)c1OC (centres undefined) | 55.3% (inactive) |
| COc1cc2cc(Oc3cccc(NC(=O)Nc4cc(C(F)(F)F)cc(C(F)(F)F)c4)c3)c(C)nc2cc1OC | 13.2% (inactive) |
| Cc1cc(Cl)nc(N(CCNc2ccnc3cc(Cl)ccc23)Cc2ccccn2)n1 | 63.3% (inactive) |
| COc1ccc(C(=O)c2cc(OC)c(OC)c(OC)c2)cc1O | 65.3% (inactive) |
| N#C/C(=C\c1ccc([N+](=O)[O-])s1)c1nc2cc(Br)ccc2s1 | 4.33% (active) |
| Brc1ccc2[nH]cc(-c3cncn3CCc3ccccc3)c2c1 | -60.4% (active) |

| Compound | growth |
| --- | --- |
| Cc1c(C)c([N+](=O)[O-])c(C)c([N+](=O)[O-])c1C | 102% (inactive) |
| COc1ccc(C(=O)CC#N)cc1 | 137% (inactive) |
| O=C(/C=C/c1c(-c2ccc(Cl)cc2)nn(-c2ccccc2)c1C(F)(F)F)c1ccc(Cl)cc1 | 118% (inactive) |
| Cc1ccc(NS(=O)(=O)c2ccc(-c3cnc(C4CC4)o3)cc2)cc1C(F)(F)F | 93.7% (inactive) |
| CC(C)c1ccc(Nc2ccc3c(OCCCN4CCN(C)CC4)cccc3n2)cc1 | 91% (inactive) |
| CCN(c1ccccc1)S(=O)(=O)c1cc([N+](=O)[O-])ccc1Cl | 107% (inactive) |
| C=C1C(=O)O[C@H]2[C@H]1CC/C(CNS(=O)(=O)c1cccc3ccccc13)=C\CC[C@@]1(C)O[C@@H]21 | 8.61% (active) |
| COc1cc(C(=O)Nc2cc3c(cc2Oc2cc(C)cc(C)c2)C(=O)N(C)[C@@H](CC(=O)N(C)O)C(=O)N3)c(Br)c(OC)c1OC | -12.2% (active) |
| Cc1c2cc[nH]c(=O)c2c(C)c2c1[nH]c1cc(OCCN3CCN(C)CC3)ccc12 | 27.5% (inactive) |
| Cn1cc(-c2csc(-c3c[nH]c4ccccc34)n2)c2ccnc(Cl)c21 | 77.4% (inactive) |
| COc1ccc2nc(-c3ccc(-c4noc(-c5cc(OC)c(OC)c(OC)c5)n4)cc3)[nH]c2c1 | 102% (inactive) |
| Cn1cc(-c2nc(-c3c[nH]c4c(Cl)nccc34)cs2)c2cc(F)ccc21 | 95% (inactive) |
| O=C1NN(C(=O)c2ccccc2)C(c2ccc(Cl)c(Cl)c2)=C/C1=C\c1ccc([N+](=O)[O-])cc1 | 106% (inactive) |
| COc1ccc(OC)c(CCn2cncc2-c2c[nH]c3ccccc23)c1 | 149% (inactive) |
| N#Cc1c(-c2cccc([N+](=O)[O-])c2)nc(SCC(=O)c2ccc(Cl)cc2)[nH]c1=O | 102% (inactive) |
| COC(=O)c1ccc2c(c1)[n+](=O)c(C(C)=O)c(C(F)(F)F)n2[O-] | 25.9% (inactive) |
| C#Cc1cccc(NC(=O)Nc2cccc(NC(=O)CCl)c2)c1 | -59.8% [8.25 µM] (active) |
| Cc1nc2sccn2c1-c1cn2ccsc2n1 | 103% (inactive) |
